Laboratory results published in PubChem BioAssay (NCATS).
Records with an inconclusive call do not appear. The source made the active and inactive calls. The call rests on the fitted dose curve; in most records, active means well fitted curve in the direction sought with a large enough effect; inconclusive means small, poorly fitted or top-dose-only effect, or another doubt; inactive means no such curve, though single readings can be large; an effect the other way counts as inactive or inconclusive.

Experiments:
[1] = Cell Viability - LYMP2-012 (AID 982); conditions: LYMP2-012 lymphoblastoid cell viability qHTS; series mostly up to 92.2 µM;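 further: cellular ATP by luciferase luminescence where a drop means cytotoxicity; cells exposed to compound for one day before reading; nearly all actives have a fitted effect of over 55% in size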
[2] = Cell Viability - LYMP2-014 (AID 983); conditions: LYMP2-014 lymphoblastoid cells, viability qHTS; series mostly up to 92.2 µM; further: nearly all actives have a fitted effect of over 50% in size
Procedure, shortened: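 Human lymphoblastoid cells (2500/well) were pre-incubated 5 hr at 37 C, then exposed to compounds in complete medium for 24 hr at 37 C. Intracellular ATP was read by CellTiter-Glo luminescence after 30 min at room temperature; AC50 from Hill fits.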

[3] = Cell Viability - LYMP2-016 (AID 984); conditions: LYMP2-016 lymphoblastoid cell viability, qHTS; series mostly up to 92.2 µM; further: nearly all actives have a fitted effect of over 55% in size
Procedure, shortened: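 Human lymphoblastoid LYMP2-016 cells, 2500 per well, treated with compounds for 24 h at 37 C. Viability read as intracellular ATP by CellTiter-Glo luminescence after 30 min at room temperature; AC50 from Hill fits of concentration-response.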

[4] = Cell Viability - LYMP2-018 (AID 985); conditions: LYMP2-018 lymphoblastoid cells, viability (qHTS); series mostly up to 92.2 µM;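 further: compound exposure lasted 24 hr at 37 °C; nearly all actives have a fitted effect of over 50% in size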
Procedure, shortened: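 Human lymphoblastoid cells (2500/well) were pre-incubated 5 hr at 37 C, then exposed to compounds for 24 hr at 37 C in complete medium. Viability was read as intracellular ATP by CellTiter-Glo luminescence; AC50 values came from Hill-equation fits.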

[5] = Cell Viability - LYMP2-020 (AID 986); conditions: series mostly up to 92.2 µM; further: nearly all actives have a fitted effect of over 55% in size
Procedure, shortened: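 Human lymphoblastoid cells, 2500/well, were pre-incubated 5 hr at 37 C, then exposed to compounds for 24 hr at 37 C in complete medium. Intracellular ATP was read by CellTiter-Glo luminescence, and AC50 was derived by Hill fitting of concentration-response data.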

[6] = Cell Viability - LYMP2-022 (AID 987); conditions: LYMP2-022 lymphoblastoid cell viability; series mostly up to 92.2 µM; further: nearly all actives have a fitted effect of over 55% in size
Procedure, shortened: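 Human lymphoblastoid cells, 2500/well, preincubated 5 hr at 37 C, then exposed to compounds over a concentration range for 24 hr at 37 C in complete medium. Viability read as intracellular ATP by CellTiter-Glo luminescence after 30 min at room temperature; AC50 from Hill fits.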

[7] = Cell Viability - LYMP2-024 (AID 988); conditions: LYMP2-024 lymphoblastoid cell viability; series mostly up to 92.2 µM; further: nearly all actives have a fitted effect of over 60% in size
Procedure, shortened: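 Human lymphoblastoid cells (2500/well) in complete medium were preincubated 5 hr at 37 C, then exposed to compounds for 24 hr at 37 C. Intracellular ATP was read by CellTiter-Glo luminescence; AC50 from Hill-equation fits of concentration-response data.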

[8] = Cell Viability - LYMP2-026 (AID 989); conditions: LYMP2-026 lymphoblastoid cell viability, qHTS; series mostly up to 92.2 µM; further: nearly all actives have a fitted effect of over 50% in size
Procedure, shortened: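 Human lymphoblastoid cells (2500/well) in complete medium were preincubated 5 hr at 37 C, then exposed to compounds for 24 hr at 37 C. Cellular ATP was read by CellTiter-Glo luminescence; AC50 from Hill-equation fits of concentration-response data.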

[9] = Cell Viability - LYMP1-002 - Assay at 24 hr (AID 993); conditions: LYMP1-002 lymphoblastoid cells viability; series mostly up to 92.2 µM
Procedure, shortened: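 Human lymphoblastoid LYMP1-002 cells, 2500/well in complete medium, were treated with compounds for 24 h at 37 C; intracellular ATP was read by CellTiter-Glo luminescence. AC50 values came from Hill-equation fits of qHTS concentration-response data.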

[10] = biological target: Alpha-galactosidase A (Homo sapiens) (UniProt P06280); test: Counterscreen for Glucocerebrosidase Inhibitors: qHTS Assay for Human alpha-Galactosidase at pH 4.5 (AID 992); conditions: purified enzyme, fluorogenic substrate; series mostly up to 76.9 µM
Procedure, shortened: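 Human enzyme (2 nM) with 80 uM 4-methylumbelliferyl alpha-D-galactopyranoside in 50 mM citric acid, 0.005% Tween-20, pH 4.5, 20 min at room temperature. Compounds 0.7 nM–77 uM; fluorescence Ex 365/Em 440 after pH 10 stop; AC50 from Hill fits.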

Measured: outcome

Alpha-galactosidase A (Homo sapiens), sequence (P06280 whole entry, looked up): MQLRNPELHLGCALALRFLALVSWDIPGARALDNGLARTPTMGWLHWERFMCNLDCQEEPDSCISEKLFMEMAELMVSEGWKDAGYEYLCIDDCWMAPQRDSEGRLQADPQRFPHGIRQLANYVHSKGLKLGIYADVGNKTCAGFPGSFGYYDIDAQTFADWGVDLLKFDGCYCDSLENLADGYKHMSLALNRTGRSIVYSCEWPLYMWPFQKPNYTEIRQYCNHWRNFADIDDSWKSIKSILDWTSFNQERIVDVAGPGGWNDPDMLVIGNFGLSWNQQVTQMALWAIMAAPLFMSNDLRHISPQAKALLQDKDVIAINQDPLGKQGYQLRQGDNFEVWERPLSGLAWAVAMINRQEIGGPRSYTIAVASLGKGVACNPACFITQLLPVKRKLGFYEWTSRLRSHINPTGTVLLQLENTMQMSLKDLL

Cc1cc(O)c2c(c1)C(=O)c1cccc(O)c1C2=O
inactive: [1] | [2] | [3] | [4] | [5] | [6] | [7] | [8] | [9]

COc1ccc2c(c1OC)C(=O)OC2[C@H]1c2c(cc3c(c2OC)OCO3)CCN1C (stereo not given in full)
inactive: [10]
